Experimental findings from PubChem BioAssay (EPA / NIEHS) are described below.

Read-out in assay [1]: CFLAR gene, CFLAR (gene 8837)
Kind of assay: LTEA_HepaRG_CFLAR: Life Technologies and Expression Analysis (LTEA) Assay for CFLAR gene using HepaRG (AID 2283455). As to conditions: mRNA level, 48 h; actives raise or lower the signal. In a few lines: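 qRT-PCR read-out (Fluidigm/TaqMan) of CFLAR mRNA, normalized to three housekeeping genes, in differentiated human HepaRG cells after 48 h chemical exposure; 8-point half-log series from 100 uM in 0.5% DMSO; bidirectional curve fitting versus DMSO.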

Read-out in assay [2]: Forkhead box O1 (FOXO1), FOXO1 (gene 2308)
The assay is described as follows: LTEA_HepaRG_FOXO1: Life Technologies and Expression Analysis (LTEA) Assay for Forkhead box O1 (FOXO1) using HepaRG (AID 2283456). As to conditions: mRNA level, 48 h; actives raise or lower the signal. In a few lines:
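HepaRG, 48 h exposure, 8-pt half-log series from 100 uM in 0.5% DMSO, duplicates; Fluidigm qRT-PCR mRNA, housekeeping-normalised; bidirectional fit vs DMSO baseline.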

Read-out in assay [3]: growth arrest and DNA damage 45 (GADD45A), GADD45A (gene 1647)
Kind of assay: LTEA_HepaRG_GADD45A: Life Technologies and Expression Analysis (LTEA) Assay for growth arrest and DNA damage 45 (GADD45A) using HepaRG (AID 2283458). Conditions: mRNA level, 48 h; actives raise or lower the signal. In a few lines:
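Transcript induction or loss, quantified by TaqMan qRT-PCR against three housekeeping genes, is the read-out. HepaRG cells received chemicals for 48 h across eight half-log concentrations from 100 uM in 0.5% DMSO; gain and loss fitted relative to DMSO.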

Read-out in assay [4]: ABC Transporter (ABCB1), ABCB1 (gene 5243)
Kind of assay: LTEA_HepaRG_ABCB1: Life Technologies and Expression Analysis (LTEA) Assay for ABC Transporter (ABCB1) using HepaRG (AID 2283460). As to conditions: mRNA level, 48 h; actives raise or lower the signal. In a few lines: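 HepaRG, 48 h exposure, 8-pt half-log series from 100 uM, 0.5% DMSO vehicle, duplicates. Readout: ABCB1 transcript by Fluidigm TaqMan qRT-PCR, housekeeping-normalized; bidirectional curve fit vs DMSO baseline.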

Read-out in assay [5]: growth arrest and DNA damage 45 (GADD45B), GADD45B (gene 4616)
Kind of assay: LTEA_HepaRG_GADD45B: Life Technologies and Expression Analysis (LTEA) Assay for growth arrest and DNA damage 45 (GADD45B) using HepaRG (AID 2283461). Conditions: mRNA level, 48 h; actives raise or lower the signal. The procedure, abridged:
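Differentiated HepaRG cells, plated 48 h then switched to serum-free induction medium, were exposed 48 h in duplicate to eight half-log concentrations from 100 uM in 0.5% DMSO; mRNA quantified by qRT-PCR, normalized to ACTB/GAPDH/POLR2A, bidirectional fit versus DMSO.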

Read-out in assay [6]: ABC Transporter (ABCC3), ABCC3 (gene 8714)
Kind of assay: LTEA_HepaRG_ABCC3: Life Technologies and Expression Analysis (LTEA) Assay for ABC Transporter (ABCC3) using HepaRG (AID 2283462). Conditions: mRNA level, 48 h; actives raise or lower the signal. In a few lines: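 HepaRG cells in serum-free induction medium were exposed for 48 h in duplicate to 8-point half-log concentrations topping at 100 uM in 0.5% DMSO. ABCC3 mRNA was measured by qRT-PCR normalized to ACTB, GAPDH and POLR2A, with bidirectional fitting versus DMSO.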

Read-out in assay [7]: ABC Transporter (ABCB11), ABCB11 (gene 8647)
The assay is described as follows: LTEA_HepaRG_ABCB11: Life Technologies and Expression Analysis (LTEA) Assay for ABC Transporter (ABCB11) using HepaRG (AID 2283463). As to conditions: mRNA level, 48 h; actives raise or lower the signal. The procedure, abridged: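 HepaRG, 48 h exposure, 8-pt half-log CRC top 100 uM, 0.5% DMSO vehicle, duplicates. Readout: TaqMan qRT-PCR of ABCB11 mRNA, housekeeping-normalized (ACTB/GAPDH/POLR2A). Bidirectional fit vs DMSO baseline.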

Read-out in assay [8]: ABC Transporter (ABCC2), ABCC2 (gene 1244)
Kind of assay: LTEA_HepaRG_ABCC2: Life Technologies and Expression Analysis (LTEA) Assay for ABC Transporter (ABCC2) using HepaRG (AID 2283464). Conditions: mRNA level, 48 h; actives raise or lower the signal. In a few lines: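 HepaRG cells were plated 48 h, switched to serum-free induction medium, then exposed in duplicate for 48 h to 8 concentrations (top 100 uM, half-log steps, 0.5% DMSO). ABCC2 mRNA was measured by qRT-PCR normalized to ACTB/GAPDH/POLR2A; bidirectional fitting versus DMSO.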

Read-out in assay [9]: Forkhead box O3 (FOXO3), FOXO3 (gene 2309)
The assay is described as follows: LTEA_HepaRG_FOXO3: Life Technologies and Expression Analysis (LTEA) Assay for Forkhead box O3 (FOXO3) using HepaRG (AID 2283459). As to conditions: mRNA level, 48 h; actives raise or lower the signal. The procedure, abridged: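 qRT-PCR readout of FOXO3 transcript, normalized to three housekeeping genes (ACTB, GAPDH, POLR2A); gain or loss fitted against 0.5% DMSO vehicle. HepaRG cells, 48 h chemical exposure, 8-point half-log series, top 100 uM.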

Assay [10] can be described thus: CEETOX_H295R_TESTO: CeeTox H295R High-throughput Steroidogenesis Assay for Testosterone (TESTO) (AID 2283457).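 On AC50: cells exposed to chemicals for 48 h before medium collection.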 Conditions: actives raise or lower the signal. In a few lines:
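H295R human adrenal cells in DMEM/F12 with ITS+ and Nu-Serum, exposed to chemicals for 48 h. Testosterone in medium measured by MTBE extraction, reverse-phase HPLC-MS/MS; bidirectional fit versus DMSO baseline. MTT viability checked in same wells.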

Each structure is given as a SMILES string. Calls of active or inactive are those of the source. How the source made its calls: active means hit-call score of the fitted dose curve at least 0.9, where 1 is the maximum; inactive means score below 0.9.

For the molecule `N#C[C@@H]1CC(F)(F)CN1C(=O)CNC1CC2CCC(C1)N2c1ncccn1` (some centres not stated), the molecule was classed as inactive in assay [1], in [2], in [3], in assay [4], in assay [5] and in [6]. Besides, the molecule was classed as inactive in [7] and in assay [8].
On to `CCCCCCC(=O)O`, for which the molecule was classed as inactive in [1], in assay [2], in [9], in [4], in [5] and in assay [6]. Further, the molecule was classed as inactive in assay [7] and in assay [8].
Usually AC50 stands for the concentration giving half of the maximal activity seen. Regarding `CN1CCN(c2ccccc2/C=C2\SCCN(c3ccc(Cl)c(Cl)c3)C2=O)CC1`, the call in [1], in assay [4] and in assay [8] was inactive. For the same molecule, the AC50 was 90.3 µM (active) in assay [2]; 69 µM (active) in [9]; 50 µM (active) in [5]; 11.5 µM (active) in assay [6]; 22.5 µM (active) in [7].
With `OC1CCC(C2CCCCC2)CC1` (configuration not stated), the molecule was called inactive in assay [1], in assay [2], in [3], in assay [4], in assay [5] and in [6]. For the same molecule, the molecule was classed as inactive in assay [7] and in assay [8].
`O=c1c(-c2ccc(O)cc2)coc2cc(O)ccc12`: the outcome in assay [1], in [2], in assay [4], in [5], in assay [6] and in assay [7] was inactive. Moreover, the call in [8] was inactive. In assay [10], the AC50 was 16.4 µM (active).
`CCCCC(CC)COC(=O)CCCCC(=O)OCc1ccccc1` (configuration not stated): the molecule was classed as inactive in [1], in assay [2], in [3], in assay [4], in assay [5] and in assay [6]. The molecule was called inactive in assay [7] and in assay [8].
In the case of `CCC(=C(c1ccc(O)cc1)c1ccc(OCCN(C)C)cc1)c1ccccc1`, the AC50 in [1] is 97.3 µM (active); in assay [2] it was 82.6 µM (active); in assay [6], 82.1 µM (active); in assay [8], 86.1 µM (active). Also, the outcome in assay [10], in assay [3], in assay [9], in assay [4], in assay [5] and in [7] was inactive.
For `C[C@@H]1C[C@H]2[C@@H]3CCC4=CC(=O)C=C[C@]4(C)[C@@]3(F)[C@@H](O)C[C@]2(C)[C@@]1(O)C(=O)COP(=O)(O)O`, the outcome in assay [1], in [2], in assay [3], in assay [4], in assay [5] and in assay [6] was inactive. Besides, the call in assay [7] and in [8] was inactive.
Turning to `O=[N+]([O-])c1ccc(O)cc1`, the call in assay [1], in assay [2], in [3], in [9], in assay [4] and in assay [5] was inactive. Also, the result in assay [6], in assay [7] and in assay [8] was inactive.
For `CCCOc1sc(C(=O)N2CCC(c3cc(CN)ccc3F)CC2)c(C)c1Br`, the call in [1], in [2], in assay [3], in assay [9], in [4] and in [5] was inactive. The call in assay [6], in [7] and in assay [8] was inactive.
`c1ccc2c(c1)ccc1ccccc12`: the call in [1], in assay [2], in assay [9], in assay [4], in assay [5] and in assay [6] was inactive. Also, in [7], the outcome was inactive. Also, the AC50 in assay [10] was 56.2 µM (active); in assay [8], 9.92 µM (active).
As to `CCC(C)(C)C1CCC(O)CC1` (configuration not stated), the call in assay [1], in assay [2], in assay [3], in assay [4], in assay [5] and in assay [6] was inactive. Moreover, the outcome in assay [7] and in [8] was inactive.
Consider `CC[C@H](C)[C@@H](C(=O)O)n1sc2ccccc2c1=O`, for which the molecule was classed as inactive in assay [1], in assay [2], in assay [3], in [4], in [5] and in [6]. The result in assay [7] and in assay [8] was inactive.
`CCCCCCCCCCCCN1CCCC1=O`: the result in [1], in [2], in assay [3], in assay [4], in [5] and in assay [6] was inactive. Also, the outcome in [7] and in assay [8] was inactive.
